Only some compounds are listed: those with a hit (about 2.7% of all), similar ones and a draw of the others.
aDG glyco act: alpha-DG glycosylation activation; Pro5-aDG cells, alpha-DG glycosylation AlphaScreen (IIH6); 0% Pro5, 100% B10-LARGE cell signal; activation, % at 10 µM; actives 0.22% (n = 360,000);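 active = activation of at least 8% versus controls, or a plate z-score of at least 8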;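 note: Pro5 are CHO cells carrying HIG-tagged alpha-DG that lacks glycosylation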
NadD inh: blocks S. aureus nicotinate mononucleotide adenylyltransferase; purified NadD enzyme, colorimetric absorbance read-out; inhibition, % at 20 µM; actives 0.78% (n = 360,000); in the data active = inhibition above about 26%
MPTP inh: inhibitors of mitochondrial permeability transition pore. actives 1.4% (n = 360,000). AID 602449. inhibition, % at 10 µM. isolated mouse mitochondria, Ca2+ swelling absorbance, 30 min;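 active = inhibition of 50% or more, scaled per plate between neutral and stimulator controls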;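 note: 0% = DMSO wells given calcium and 100% = 1 mM EGTA wells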
H9c2 TAG inh: triacylglycerol accumulation inhibition | inhibition, % at 12.5 µM | H9c2 cells, Nile Red lipid (TAG) fluorescence; cells loaded with 200 µM oleic acid | actives 0.66% (n = 230,000);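 active = pattern-corrected inhibition of lipid staining of at least 50% with the nuclear-stain viability signal not falling by more than 50%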;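 note: 0% = DMSO wells and 100% = triacsin C control wells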
Rh123 counter: mitochondrial membrane potential, counter-screen; actives 78% (n = 5,000); AID 624504; isolated mitochondria, Rhodamine 123 fluorescence; shares compounds with MPTP inh; inhibition, % at 10 µM; in the data active = inhibition above about 22%;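 note: 0% = DMSO vehicle and 100% = positive control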
MPTP abs DR: MPTP inhibition, dose response swelling confirmation; shares compounds with MPTP inh; isolated mitochondria swelling, absorbance; IC50, µM; actives 58% (n = 780); AID 651561; in the data active = IC50 below about 20 µM
MPTP cs DR: counter-screen for mitochondrial permeability transition pore inhibitors, dose response; shares compounds with MPTP inh; IC50, µM; isolated mitochondria counterscreen, fluorescence read-out; actives 49% (n = 780); AID 651564; in the data active = IC50 below about 80 µM
* = called active by the depositor; i = inactive; nt = no result given.

SMILES	aDG glyco act	NadD inh	MPTP inh	H9c2 TAG inh	Rh123 counter	others
Cc1ccc(Cn2c(N)nc3ccccc32)cc1	0	-10	55*	-29	21*
COc1cc(/C=C2/C(=O)c3cccc([N+](=O)[O-])c3C2=O)c(Br)cc1O	0	11	134*	nt	53*
CC(=O)c1ccc2c(c1)C1C=CCC1C(c1cc3c(cc1Br)OCO3)N2 (configuration not stated)	0	20	2	40	nt
CC(=O)NC(Cc1cccc(C)c1)C(=O)NC1CCN(S(=O)(=O)c2ccccc2)CC1 (configuration not stated)	0	-1	0	nt	nt
CC(=O)c1c(C)[nH]c(C(=O)OCC(=O)Nc2sc3c(c2C#N)CCC(C)C3)c1C (configuration not stated)	0	25	105*	-3	89*
O=C(N/N=C/c1cccnc1)c1cccc(Cl)c1	0	-1	4	nt	nt
COc1ccc(CCNCC(O)COc2cccc(Br)c2)cc1 (configuration not stated)	1	-5	60*	-8	-6	MPTP abs DR=5.1*;MPTP cs DR=47*
COc1ccc(CCNC(=O)C2CCN(Cc3nc(-c4ccccc4C)oc3C)CC2)cc1OC	0	-4	82*	nt	10	MPTP abs DR=9.7*;MPTP cs DR=23*
CCOc1ccc(S(=O)(=O)NCC(=O)NC2CCCCC2)cc1	0	1	-1	0	nt
CCSc1nc2sc3c(c2c(=O)n1C1CCCCC1)CCN(C)C3	0	1	50*	-74	30*
CCCOc1ccc(C(=O)C(CN2CCCC2)c2ccccc2)cc1 (configuration not stated)	0	1	79*	nt	-11
O=C(CCCCCn1c(=S)[nH]c2ccc(Br)cc2c1=O)NCC1CCCO1 (configuration not stated)	0	4	9	nt	nt
CCC(C)C(=O)Nc1nc(C)c(-c2csc(Nc3cc(OC)ccc3OC)n2)s1 (configuration not stated)	1	7	1	25	nt
COc1ccc(C(=O)N2CCN(c3ccc(C(C)=O)cc3)CC2)cc1S(=O)(=O)N1CCCC1	0	-2	-2	-5	nt
CN(C)CCCNC(=O)C(=O)Nc1ccc2c(c1)N(S(=O)(=O)c1cccs1)CCC2	0	-4	-1	19	nt
Cc1cccc(-c2nc(CSCC(=O)N3CCN(c4ccccn4)CC3)c(C)o2)c1	0	1	78*	nt	63*
CCc1cc(C(=O)N(Cc2ccccc2)c2c(N)n(CCOC)c(=O)[nH]c2=O)sc1C	0	5	1	-4	nt
O=C(CN1c2ccccc2Sc2ccccc21)NNC(=S)Nc1ccc(Cl)cc1	0	14	63*	10	51*
O=C(CC1C[C@H](C(=O)N2CCCCC2)[C@@]2(CCc3ccccc3)c3[nH]c4ccccc4c3CCN2C1=O)NCCc1ccccn1 (some centres not stated)	1	0	10	19	nt
N#C/C(=C(/O)CN1CCN(c2ccccc2F)CC1)c1nc(-c2ccc(Cl)cc2)cs1	0	10	58*	nt	71*
O=C(O)CC/C(=C\c1ccc(Cl)c([N+](=O)[O-])c1)c1nc2ccccc2s1	0	5	2	nt	nt
CC(=O)c1c(O)cc(O)cc1CC(=O)O	0	-1	4	nt	nt
O=[N+]([O-])c1ccc2nc(-c3ccc(Cl)cc3)[nH]c2c1	1	10	92*	nt	86*
c1ccc2c(c1)ncn2CCCOc1ccc2c(c1)CCC2	1	8	54*	-36	60*
CC(=O)c1cccc(NC(=O)CCc2nnc3ccc(N4CCOCC4)nn23)c1	0	3	2	nt	nt
SMILES	aDG glyco act	NadD inh	MPTP inh	H9c2 TAG inh	Rh123 counter	others
CCOC(=O)c1oc2ccc(Br)cc2c1NC(=O)CN1CCN(C)CC1	2	-5	69*	45	-6
CC(=O)Nc1cc([N+](=O)[O-])ccc1N1CCOCC1	0	8	0	-4	nt
Cc1noc(C)c1NC(=O)N(C)C[C@H]1Oc2ccc(NS(=O)(=O)c3ccc(F)cc3)cc2C(=O)N([C@H](C)CO)C[C@@H]1C	0	-2	2	nt	nt
Cc1sc(NC(=O)c2ccco2)c(C(c2ccc(F)cc2)N2CCN(C)CC2)c1C (configuration not stated)	0	-20	82*	11	-23
CCOc1cc(CNCCSc2nnnn2C)cc(Br)c1OCc1ccc(F)cc1	2	6	93*	nt	7	MPTP abs DR=i;MPTP cs DR=23*
O=C(Nc1ccc(C(F)(F)F)cc1)c1cc(-c2cccnc2)nc2ccc(Br)cc12	0	6	78*	nt	2	MPTP abs DR=13*;MPTP cs DR=7.1*
Fc1ccc(CCNC(=S)Nc2ccc(F)c(Cl)c2)cc1	3	-5	103*	-12	95*
Cn1cc(CN2CCCC(C(=O)Nc3cccc(-n4cccn4)c3)C2)cn1 (configuration not stated)	0	-5	-3	nt	nt
CCSc1nsc(NC(=O)Nc2ccccc2Cl)n1	0	1	63*	nt	90*
CCCCn1c(NC(=O)c2ccccc2Cl)c(C#N)c2nc3ccccc3nc21	1	19	96*	-10	70*
O=C(c1cc2nc(-c3ccc(F)cc3)cc(C(F)(F)F)n2n1)N1CCCCC1c1cccnc1 (configuration not stated)	2	2	90*	-13	90*
CC1(C)CC(=O)C2=C(C1)N=C1c3ccccc3C(=O)C1C2c1ccc(Cl)cc1 (configuration not stated)	2	27	98*	19	4
FC(F)(F)c1nc(N2CCCC2)ncc1-c1nnnn1-c1ccccc1	2	0	73*	-37	65*
CCCN1C(=O)/C(=C/c2ccc(C)o2)SC1=Nc1ccc(OCC)cc1	0	18	-10	nt	nt
Cc1cc(=O)n2c3c(c4c(cc13)c(CN(C)C)cc(=O)n4C)OC2	1	0	-2	28	nt
Cc1ccc(S(=O)(=O)N2CCOCC2)cc1NC(=O)c1cc([N+](=O)[O-])ccc1N1CCOCC1	0	-1	-1	-4	nt
N#Cc1cc2ccccc2nc1SCC(=O)Nc1ccccc1N1CCOCC1	0	10	-1	nt	nt
O=C(c1ccc(NC(=S)Nc2ccc(Cl)c(Cl)c2)cc1)N1CCCC1	0	-1	103*	nt	92*
COC(=O)NC(NC(=S)Nc1ccccc1OC)C(Cl)(Cl)Cl (configuration not stated)	0	-2	1	nt	nt
Cc1cc(Cl)c(S(=O)(=O)NC2CCCC2)cc1OCC(=O)NC1CCCCC1	1	-2	80*	-7	72*
CCc1ccc(OCC(=O)NC(NC(=S)Nc2ccccc2C)C(Cl)(Cl)Cl)cc1 (configuration not stated)	1	14	81*	nt	87*
CCOc1ccccc1NC(=O)Nc1ccc(Cl)cc1	0	-6	90*	nt	90*
COC(=O)c1ccc(N2CCN(S(=O)(=O)c3ccc4ccccc4c3)CC2)c([N+](=O)[O-])c1	1	8	72*	-7	57*
CS(=O)(=O)c1ccc(Cl)c(NC(=O)COC(=O)Cc2c[nH]c3ccccc23)c1	0	-4	-2	-2	nt
O=[N+]([O-])c1cc(CS(=O)(=O)Oc2ccc(Cl)cc2)c(O)c([N+](=O)[O-])c1	0	1	74*	-5	59*
COc1ccc2c(c1)N(C[C@H](C)CN(C)C)c1ccccc1S2	0	7	67*	3	-16	MPTP abs DR=8.8*;MPTP cs DR=>80

Screening results: PubChem, Sanford-Burnham Center for Chemical Genomics
